EWS-Fli inh = EWS/Fli-driven NR0B1 reporter inhibitors, primary screen, A673 cells, NR0B1 luciferase, luminescence, MLPCN library | viability-normalised | actives 0.67% (n = 350,000) | inhibition, % at 12.6 µM | AID 651661, 2012;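 active means mean inhibition of at least 50% after viability correction, with every replicate also passing that limit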;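 further: firefly luciferase signal divided by Alamar Blue viability fluorescence both relative to DMSO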
LGR2 antag = inhibitors of bursicon-induced LGR2 CRE-luciferase signal, primary screen, cell-based, HEK293, CRE-luciferase reporter, bursicon stimulation | Drosophila bursicon receptor LGR2 (rickets) | bursicon-stimulated, 4 h | inhibition, % at 9.99 µM | actives 0.35% (n = 380,000);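 active means drop in luminescence signal, shown as inhibition above about 50% in the replicate tests, limit read from the data, passing the limit was not always enough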;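 further: agonist challenge used bursicon conditioned medium at about half maximal strength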
PAX8 inh HTS = inhibitors of PAX8-driven TPO luciferase reporter, primary screen, RMG-I cells, single concentration; inhibition, % at 12.6 µM; SteadyGlo, 24 h; actives 1.2% (n = 360,000); AID 652154, 2013;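 active means mean replicate inhibition at least 60% with every replicate also reaching 60%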;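 further: luciferase light reporting Pax8 driven TPO promoter activity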
CF NFkB inh = inhibitors of PAF-induced NF-kB signaling, primary screen, cell-based, GFP fluorescence, uHTS. KKLEB NF-kB-GFP reporter, GFP fluorescence overnight. inhibition, % at 5 µM. actives 0.86% (n = 360,000). AID 588850, 2011;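 active means at least 50% inhibition at 5 µM, scaled per plate between neutral and stimulator controls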;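 further: PAF is a Pseudomonas aeruginosa culture filtrate used as stimulus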
Shn3 inh set2 = reduction of Shn3 3'UTR firefly luciferase signal, primary screen, Schnurri-3 inhibitor project, cell-based, Clone20 osteoblasts, set 2. actives 0.52% (n = 360,000). inhibition, % at 12.5 µM. Clone20 osteoblast Shn3 3'UTR firefly luciferase, 24 h;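 active means mean inhibition of at least 75% with every replicate also reaching 75%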
KKLEB tox = cytotoxicity in KKLEB CF airway cells, primary screen, cytotoxicity control for CF NF-kB inhibitor project, cell-based, uHTS, fluorescence assay plates; activity change (cytotoxicity), % at 5 µM; KKLEB CF airway cells viability, ATPlite luminescence, overnight; active compounds read low; cells stimulated with P. aeruginosa culture filtrate; actives 0.36% (n = 360,000);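 active means corrected activity change at or below -50% at 5 µM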
Numbers stand for hits; – = inactive; · = no result shown. Only some compounds are listed: those with a hit (about 2% of all), similar ones and a draw of the others.

SMILES	EWS-Fli inh	LGR2 antag	PAX8 inh HTS	CF NFkB inh	Shn3 inh set2	KKLEB tox
COC(=O)C[C@H]1CC[C@@H]2[C@H](COc3ccc(NC(=O)C4CC4)cc3C(=O)N2C)O1	–	–	–	·	·	·
COc1ccc(/C=C/C(=O)c2ccc([N+](=O)[O-])o2)cc1OC	62.2	98.7	111.6	·	·	·
CSC1SCC2C(=O)N(C)C(C(C)C)C(=O)OCC(NC(=O)c3cnc4ccccc4n3)C(=O)NC(C)C(=O)N(C)C1C(=O)N(C)C(C(C)C)C(=O)OCC(NC(=O)c1cnc3ccccc3n1)C(=O)NC(C)C(=O)N2C (stereo unspecified)	–	99	97	96	94	–
C[C@@H]1CN([C@@H](C)CO)C(=O)Cc2cc(NS(=O)(=O)c3ccccc3)ccc2O[C@@H]1CN(C)Cc1ccc(-c2ccccc2)cc1	–	–	–	·	·	·
CC(C)CC#Cc1ccc2c(c1)O[C@@H](CN(C)S(=O)(=O)c1ccc(F)cc1)[C@H](C)CN([C@H](C)CO)S2(=O)=O	–	–	67	·	·	·
Cc1cccc(C)c1NC(=O)NCc1ccco1	–	–	–	–	–	–
CCCCCCCCN1C(=O)[C@@H](CC(=O)N2CCN(C(=O)c3ccco3)CC2)C[C@@]2(C(=O)OC)C1=C[C@H](C1CCCC1)O[C@@H]2C	–	–	73.3	·	·	·
COc1ccc(-c2cc(C(=O)N3CCN(c4ncccn4)CC3)c3ccccc3n2)cc1	–	–	–	–	–	–
COc1ccccc1CNC(=O)c1ccc2nc3[nH]c4ccccc4c3nc2c1	–	–	162	–	–	–
O=C(Cn1cc(C(=O)c2ccco2)c2ccccc21)Nc1ccccc1F	–	–	–	–	89	–
C=C1C(=O)[C@]23C[C@H]1CCC2[C@@]1(C)C(C[C@@H]3O)[C@](C)(C(=O)OC)CC[C@@H]1O (stereo partly specified)	59	69	108	90	99	-73
Cc1noc(C)c1NC(=O)N(C)C[C@H]1OCCCC[C@H](C)Oc2ccc(NS(=O)(=O)c3ccc(F)cc3)cc2C(=O)N([C@H](C)CO)C[C@@H]1C	–	–	–	·	·	·
CC(C)C[C@H]1CNC(=S)N1CC1CCCN1C[C@H](Cc1ccccc1)N1C[C@H](Cc2ccc(O)cc2)N(CC2CCCCCC2)C1=S (stereo partly specified)	–	–	–	–	–	–
CCN(c1ccccc1)S(=O)(=O)c1ccc(Cl)c(NC(=O)CN(C)Cc2cccc(F)c2)c1	–	–	–	–	91	–
CC(C)OC(=O)c1ccccc1C(=O)c1ccc(N)c([N+](=O)[O-])c1	–	–	–	–	–	–
C[C@H]1CN([C@@H](C)CO)C(=O)c2cccc(NC(=O)c3ccc(-c4nccs4)cc3)c2O[C@H]1CN(C)Cc1ccc(-c2ccccc2)cc1	–	–	62.7	·	·	·
CCCCN(CC)CCCNC(=O)c1cn(CC)c2ccc(S(=O)(=O)N3CCc4ccccc4C3)cc2c1=O	–	85.3	–	–	–	–
CCCNC(=O)Nc1ccc2c(c1)C(=O)N(C)C[C@H](OC)[C@@H](C)CN(C(=O)C1CCCCC1)[C@H](C)CO2	–	–	–	·	·	·
CCC(C)[C@H](N)C(=O)N[C@H]1CCC2C3CC=C4C[C@@H](O)CC[C@]4(C)C3CC[C@@]21C (stereo partly specified)	–	–	–	–	–	-67.4
Cc1ccc(S(=O)(=O)c2ncccc2N)cc1	–	–	–	–	–	–
CS(=O)(=O)N1[C@@H]2c3ccc(C4=CCCCC4)c(=O)n3C[C@H]1[C@H](CO)[C@H]2C(=O)N1CCOCC1	–	–	–	·	·	·
CN1c2ccc(-c3ccc(C#N)cc3)cc2[C@@H]2[C@@H](CCN2C(=O)NC2CCCCC2)[C@@H]1CO	–	–	88	·	·	·
COc1ccccc1NC(=O)N[C@@H]1C=C[C@@H](CC(=O)NCc2ccc(Cl)c(Cl)c2)O[C@H]1CO	–	–	–	·	·	·
CC(=O)C1(C)CCC2C3C=C(C)C4=CC(=O)CCC4(C)C3CCC21C (stereo unspecified)	–	–	–	–	87	–
C[C@H](O)C#Cc1ccc2c(c1)O[C@H](CN(C)C(=O)C1CCC1)[C@@H](C)CN([C@@H](C)CO)S2(=O)=O	–	–	·	·	·	·
SMILES	EWS-Fli inh	LGR2 antag	PAX8 inh HTS	CF NFkB inh	Shn3 inh set2	KKLEB tox
O=C(c1ccncc1)N1C[C@H]2[C@@H](c3ccccc31)[C@@H](CO)N2C(=O)CN1CCOCC1	–	–	–	·	·	·
C[C@@H]1CCCCO[C@@H](CN(C)C(=O)Nc2ccc(C(F)(F)F)cc2)[C@H](C)CN([C@@H](C)CO)C(=O)c2cc(NC(=O)CCC(F)(F)F)ccc2O1	–	–	–	·	·	·
CCn1c2ccccc2c2cc(N=C3SC(CC(=O)Nc4ccccc4OC)C(=O)N3C)ccc21 (stereo unspecified)	·	·	–	–	–	–
N=c1n(Cc2ccccc2)c2ccccc2n1CC(O)COc1ccccc1 (stereo unspecified)	·	·	–	–	89	–
O=C(c1ccncc1)N1CCc2ccccc2C1	–	–	–	–	–	–
COCCNc1nc(NCC2CCCCC2)c2sc(-c3ccccc3)cc2n1	–	–	–	–	–	–
O=C(Nc1nc2ccccc2[nH]1)c1cccc([N+](=O)[O-])c1	–	–	–	–	–	–
CN1c2ccc(-c3cccc(C#N)c3)cc2[C@H]2[C@H](CCN2S(=O)(=O)c2ccccc2F)[C@H]1CO	–	–	102.3	·	·	·
COc1ccc(C(C)(O)c2nc(-c3ccncc3)cs2)cc1 (stereo unspecified)	58.9	–	–	–	–	–
CC(C)(C)[Si](C)(C)OC[C@@H]1[C@H]2c3ccccc3O[C@]1(C)NC(=S)N2C(=O)c1ccccc1	–	·	95	·	·	·
CC(=O)C12OC(C)(C)OC1CC1C3CCC4=CC(=O)C=CC4(C)C3(F)C(O)CC12C (stereo unspecified)	–	–	–	79.3	–	–
Fc1cccc(CSc2ccc(-c3ccco3)nn2)c1	·	–	–	–	–	–
CO[C@H]1CN(C)C(=O)c2cc(NC(=O)c3ccc(F)cc3)ccc2OC[C@H](C)N(C(=O)CC2CC2)C[C@H]1C	–	–	·	·	·	·
C[C@@H]1CN([C@H](C)CO)C(=O)Cc2cc(NS(=O)(=O)c3ccccc3)ccc2O[C@@H]1CN(C)CC1CCCCC1	64	–	–	·	·	·
O=C(NC1Cc2ccccc2C1)[C@H]1N[C@H]2c3ccc(C4=CCCCC4)c(=O)n3C[C@H]2[C@@H]1CO	–	–	–	·	·	·

Source: PubChem BioAssay
